The values below come from PubChem BioAssay (NCI).

Compounds without any hit were thinned out: in the full panel of roughly 83,000, 20% have a hit.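 Assay: single dose, 48 h. Readout: percent growth (0 = no net growth; negative = cell death). Active: <10.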 Calls of active or inactive are those of the source.

The experiment relates to BT-549 breast. As to the kind of experiment: NCI-60 one-dose screen, 48 h (100 = growth as untreated, 0 = no growth, -100 = all killed). The settings on record: 10 µM. The protocol: Growth inhibition of the BT-549 human tumor cell line is measured as a screen for anti-cancer activity. Cells are grown in 96 well plates and exposed to the test compound for 48 hours. Compounds are tested at a single concentration, which is 10^-5 M for most compounds. The reported endpoint is percent growth (GI% or GIPRCNT), where numbers from 0 - 100% represent growth inhibition, and numbers from -100% - 0 represent cell death. For example, a value of 40 represents 60% growth inhibition. A value of 0 means no net growth occurred over the course of the experiment. A value of -40 indicates 40% of cells at the beginning of the experiment died by the end of the experiment. A value of -100 means all cells are dead at the end of the experiment.
NCI-60 Human Tumor Cell Lines Screen was performed using the standard one-dose NCI protocol, which is described in more detail at https://dtp.cancer.gov/discovery_development/nci-60/default.htm.
Compounds with GIPRCNT values below 10 were considered active. Activity score was based on GIPRCNT using the following formula: […]
Score is 0 for GIPRCNT values of 100 or above, 50 for GIPRCNT values of 0, and 100 for GIPRCNT values of -100.
In the case of `Cc1cccc(NC2=C(C#N)C(=O)NC3(CCCC3)S2)c1`, the growth was 102% (inactive).

As for `O=C(Nc1cccc(-n2cc(-c3ccncc3)c(-c3ccc(O)c(Cl)c3)n2)c1)c1cc(C(F)(F)F)cc(C(F)(F)F)c1`, the growth was 79.7% (inactive).

With `FC(F)(F)c1ccc(-c2cnc(-n3cc(COCCN4CCCCC4)nn3)nc2NC2CCCCCC2)cc1`, the growth was 68.1% (inactive).

Take `Cn1c([N+](=O)[O-])cnc1/C=C1\Oc2ccc(Cl)cc2C1=O`: the growth was -35.7% (active).

In the case of `COc1cc(/C=C2\CCCC3=C2N=C2SC=NN2C3c2cc(OC)c(OC)c(OC)c2)cc(OC)c1OC` (stereo not given), the growth was 37.9% (inactive).

For the compound `Cc1ccc(Nc2cc(C)nc(NCCCNc3ccnc4cc(Cl)ccc34)n2)cc1`, the growth is -85.5% (active).

`CCCCN(CCCC)c1cc(C(=O)CCCCCN)c2ccccc2n1`: the growth was 68.2% (inactive).

As for `CN(C)Cc1cn(-c2ncc(-c3ccc(C(F)(F)F)cc3)c(NC3CCCCCC3)n2)nn1`, the growth was 94.6% (inactive).

As for `CCN(CC)CCNC(=O)c1ccc(NC(C)=O)cc1`, the growth is 106% (inactive).

Take `Cc1nc2ccc(CN(C)c3ccc(C(=O)N[C@@H](CCC(=O)O)C(=O)O)s3)cc2c(=O)[nH]1`: the growth was 57.4% (inactive).

Turning to `Nc1ncnc2[nH]c(=O)[nH]c12`, the growth is 122% (inactive).

As for `N#CCCN1C/C(=C/c2ccccc2)C(=O)/C(=C/c2ccccc2)C1`, the growth was 44.3% (inactive).

As for `CC1CC(=O)OC(C)C1` (stereo not given), the growth is 114% (inactive).

With `COc1ccc(C2CC(c3ccc(N(C)C)cc3)=NN2c2ccc(S(N)(=O)=O)cc2)cc1` (stereo not given), the growth was 75% (inactive).

For the compound `O=C(N/N=C\c1cc(Cl)ccc1[N+](=O)[O-])c1ccco1`, the growth was 101% (inactive).

For `C#Cc1ccc(-n2c(/C=C/c3ccc4ccccc4n3)nc3ncccc3c2=O)cc1`, the growth was 5.21% (active).

As for `COc1ccc2c(c1)N(CCO)C1=C(C(=O)OC1)C2c1ccccc1` (stereo not given), the growth was 47.2% (inactive).

Regarding `CCN(CC)CCC(CNc1c(C)cnc2cc(Cl)ccc12)c1ccc(Cl)c(Cl)c1` (stereo not given), the growth was 75.1% (inactive).

Take `Cc1ccc(-c2n[nH]c(=O)c3noc(-c4ccc(C)cc4)c23)cc1`: the growth was 38.3% (inactive).

As for `CCc1ccc2c(c1)N(CCO)C1=C(C(=O)OC1)C2c1cc(OC)c(OC)c(OC)c1` (stereo not given), the growth is 19.8% (inactive).

For `c1ccc(C(NC2CC3CCC2C3)c2ccccc2)cc1` (stereo not given), the growth is 78.4% (inactive).

For `O=C(O)CC(Cl)C(Cl)CC(=O)O` (stereo not given), the growth is 97.5% (inactive).

As for `O=C1/C(=C\c2ccc(F)cc2)CN(C(=O)c2ccc([N+](=O)[O-])cc2)C/C1=C\c1ccc(F)cc1`, the growth was 5.36% (active).

Consider `O=C(Nc1ccc(CO)cc1)c1ccccc1Nc1ccnc(C(F)(F)F)c1`, for which the growth was 104% (inactive).

Consider `O=C(CSSCC(=O)c1ccc(Cl)cc1)c1ccc(Cl)cc1`, for which the growth was 84.9% (inactive).

Regarding `O=C1Nc2ccc(Cl)cc2/C1=C\c1c(-c2ccc(Cl)cc2)nc2sc(C3CC3)nn12`, the growth is 65.3% (inactive).

In the case of `CCCCOc1ccc(NC(=O)Nc2nnc(C)s2)cc1`, the growth is 110% (inactive).

Regarding `COc1ccc(-c2nn(-c3cccc(NC(=O)c4cccc(C(F)(F)F)c4)c3)cc2-c2ccncc2)cc1Cl`, the growth is 35% (inactive).

`CCN1CCCC1CNC(=O)c1ncc(-c2ccc(C(F)(F)F)cc2)c(NC2CCCCCC2)n1` (stereo not given): the growth is 99.2% (inactive).

For `COc1ccc(-c2nc(-c3nc4cc(Cl)c(F)cc4[nH]3)c3ccccn23)cc1`, the growth is 91% (inactive).

As to `COc1ccc(-c2nsc3c2NC(=O)CC3c2ccc(F)cc2)cc1` (stereo not given), the growth was 28% (inactive).

`CC1(C)CCC(=NNC(N)=S)CC1`: the growth is 125% (inactive).

For `O=C(Nc1ccncc1)C(=O)c1cn(S(=O)(=O)c2cccc(Cl)c2)c2ccccc12`, the growth is 49% (inactive).

In the case of `Cc1ccc(-c2nc(/C=C3/C(=O)N(C)c4ccc(F)cc43)c3ccccn23)cc1`, the growth was 99.9% (inactive).

For the compound `O=[N+]([O-])c1ccc(Oc2cccnc2)c([N+](=O)[O-])c1`, the growth is 72.3% (inactive).

`OCC1OC(n2cnc3c(N/N=C\c4ccccn4)ncnc32)C(O)C1O` (stereo not given): the growth was 44.3% (inactive).

On to `COc1ccc(/C=C/C(=O)Nc2ccc(-c3nc4ccc(F)cc4s3)cc2)cc1`, for which the growth is 86.7% (inactive).

As to `ClC(Cl)(Cl)c1nc2nccnc2[nH]1`, the growth was 103% (inactive).

In the case of `COc1cc(Cc2cc(-c3ccc(Cl)cc3)n[nH]c2=O)ccc1O`, the growth was 95.2% (inactive).

`C#Cc1ccc(-n2c(/C=C/c3ccc4ccccc4c3)nc3ncccc3c2=O)cc1`: the growth is 52.4% (inactive).
